Molecules are shown by their SMILES. Records with an inconclusive call do not appear. Activity calls are given as the source filed them. The call rests on the fitted dose curve; in most records, active means well fitted inhibition curve with a large enough effect; inconclusive means small, poorly fitted or top-dose-only effect; inactive means no such curve, though single readings can be large or run the other way.
Potency means the concentration at half of the fitted maximal effect.

Sequence of Cruzipain (Trypanosoma cruzi) (P25779 123-467 limits assumed): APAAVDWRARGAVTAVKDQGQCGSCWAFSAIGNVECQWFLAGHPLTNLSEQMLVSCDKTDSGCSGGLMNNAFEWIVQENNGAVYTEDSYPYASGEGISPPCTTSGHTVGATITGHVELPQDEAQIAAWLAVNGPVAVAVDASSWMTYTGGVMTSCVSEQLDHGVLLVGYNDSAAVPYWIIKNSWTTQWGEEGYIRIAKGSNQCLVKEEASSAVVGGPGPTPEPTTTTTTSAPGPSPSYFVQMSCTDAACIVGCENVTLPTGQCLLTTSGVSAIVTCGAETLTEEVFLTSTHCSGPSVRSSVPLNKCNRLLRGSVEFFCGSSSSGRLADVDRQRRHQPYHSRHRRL

For this assay, the target named is Cruzipain (Trypanosoma cruzi) (UniProt P25779). Briefly: Confirmation qHTS Assay for Inhibitors of Cruzain. Further: nearly all actives have a fitted effect of over 40% in size.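 On activity change, negative = inhibition: plate controls were uninhibited enzyme control for no effect and buffer wells lacking enzyme for full effect.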 The conditions noted are these: purified cruzain, Z-FR-AMC fluorescence, 0.01% Triton. A digest of the protocol:
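Reaction progress from the 60 s rise in AMC fluorescence (ex 360, em 450 nm) after adding 2 uM Z-FR-AMC. Before this, 1.5 nM cruzain sat 15 min at room temperature with compound in pH 5.5 acetate buffer with 5 mM DTT and 0.01% Triton X-100.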
Take `c1ccc(CN(Cc2ccccc2)Cc2nnc(-c3cc4ccccc4[nH]3)o2)cc1`: the activity change, negative = inhibition was -7.39% (inactive).
Still for that read-out and setting: as for `COc1cccc(-c2nn3c(-c4cc(C)[nH]n4)nnc3s2)c1`, the figure is -5.64% (inactive).
Take `O=C(NCCc1nc2ccccc2n1CCCCOc1ccccc1)C1CCCCC1`: the Potency is 0.562 µM (active).
For the compound `CC1=CC(=NOC(=O)/C=C/c2ccccc2)C=C(C)C1=O`, the Potency is 3.98 µM (active).
Regarding `CC(=O)NCCCc1ccc(C(=O)COC(=O)CNC(=O)c2ccc3ccccc3c2)cc1`, the activity change, negative = inhibition was -5.36% (inactive).
As for `CCC(C(=O)NC1CCCCC1)n1c(SCc2cccc(F)c2)nc2ccncc21` (stereo unspecified), the Potency was 6.31 µM (active).
As for `c1ccc(CN(Cc2ccccc2)Cc2nnc(-c3cc4ccccc4[nH]3)s2)cc1`, the activity change, negative = inhibition was -2.53% (inactive).
On the same count and under the same terms, as for `CN1CCN(c2ncc3ncc(=O)n(-c4ccccc4)c3n2)CC1`, the figure is -20% (inactive).
For the compound `N#Cc1nc(Nc2cc(F)cc(F)c2)c2ncn(C3CCCC3)c2n1`, the Potency is 0.0224 µM (active).
Consider `CCOC(=O)CNC(=O)C1CCCCC1`, for which the activity change, negative = inhibition was -11.9% (inactive).
`CCN(CC)c1nc(C#N)nc(N2CCOCC2)n1`: the Potency was 8.91 µM (active).
In the case of `CCn1cnc2c(NCc3cccnc3)nc(C#N)nc21`, the activity change, negative = inhibition was -4.84% (inactive).
On to `Cc1cccc(C(=O)NCC(=O)OCC(=O)c2ccc3ccccc3c2)c1`, for which the Potency is 12.6 µM (active).
Take `Cc1ccc(C)c(OCCn2c(CCNC(=O)C3CCCCC3)nc3ccccc32)c1`: the Potency was 0.0708 µM (active).
On to `CCc1ccc(OCCCCn2c(CCNC(=O)C3CCCCC3)nc3ccccc32)cc1`, for which the Potency is 1.58 µM (active).
As for `CCCCNC(=O)c1ccc2nc(-c3cccs3)c(-c3cccs3)nc2c1`, the activity change, negative = inhibition was -3.05% (inactive).
